# About 79,000 compounds went through this panel and 15% of them were active in at least one assay; those are over-represented in the sample as a whole. The source made the active and inactive calls. No stated cut-off is given here; in the data, active means growth inhibition above about 70%; inactive means the rest.
# Assay: NCI Yeast Anticancer Drug Screen. Data for the mlh1 rad18 strain (AID 175)
# Details: S. cerevisiae mlh1 rad18 strain growth inhibition; at 50.0 µM; hits give high values
# Method in brief: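 Inhibition values reflect reduced growth of mutant yeast versus vehicle-treated controls following compound exposure; the mutations affect DNA damage repair.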
row,SMILES,growth inhibition
1,O=[N+]([O-])c1ccc(/C=C/C=C/c2ccccc2)c(Cl)c1,-11.4% (inactive)
2,O=c1[nH]n(-c2ccccc2)c(=O)cc1Cl,2% (inactive)
3,Nc1nc(N)c2cc(S(=O)(=O)c3cccc(C(F)(F)F)c3)ccc2n1,-59.4% (inactive)
4,COc1cc(/C=C(\C#N)C(=O)c2ccccc2)ccc1OCc1ccccc1,-18% (inactive)
5,CC1(C)/C(=C\CO)C2CCC1C2 (stereo not drawn),3.7% (inactive)
6,COc1cc2c(cc1O)CC[C@@H]1C2CC[C@@]2(C)C1CC[C@@H]2O (stereo partly drawn),18.3% (inactive)
7,Cc1ccc(N)cc1[N+](=O)[O-],15.8% (inactive)
8,CCCNc1ccc(C2=NCCCN2)cc1,-1.5% (inactive)
9,Cc1cc(OCCO)cc(C)c1Cl,-12.3% (inactive)
10,O=C(O)C(c1ccccc1)C(O)c1ccccc1 (stereo not drawn),-7.45% (inactive)
11,COC(=O)/C=C\C(=O)OC,14.7% (inactive)
12,N#CSc1cc(S(N)(=O)=O)ccc1N,32% (inactive)
13,O=[N+]([O-])c1ccc(N=Nc2ccccc2)cc1,14.8% (inactive)
14,CCCC(=O)Nc1ccc2c(c1)CN1C(=O)c3ccccc3C1=N2,-7.15% (inactive)
15,Nc1nc(OCc2ccccc2)c2[nH]cnc2n1,-42.5% (inactive)
16,CC1(C)S(=O)(=O)OCCOS1(=O)=O,0.15% (inactive)
17,CC1CC(O)C2C3(C)CCCC2(COC3=O)C12CCC1(CCOC1=O)O2 (stereo not drawn),13.6% (inactive)
18,CN(C)Cc1cc(C(C)(C)CC(C)(C)C)ccc1O,42.5% (inactive)
19,CC(=O)OCC1=CC2OC(=O)C3=COC(OC4OC(CO)C(O)C(O)C4O)C1C32 (stereo not drawn),-51.6% (inactive)

row,SMILES,growth inhibition
1,O=C(O)COCC(=O)O,4.75% (inactive)
2,CCCCC1(CC)COC(CCC)OC1 (stereo not drawn),11.5% (inactive)
3,CCCCC/C=N/Nc1nc(C)cc(=O)[nH]1,4.4% (inactive)
4,NC(=O)c1ccc(N=C(N)N=C(N)N)cc1,-2.05% (inactive)
5,O=C(Nc1ccccc1)OCCc1ccccc1,34.2% (inactive)
6,CC1(C)N=C(N)N=C(N)N1c1ccc(Cl)cc1,35.7% (inactive)
7,CC(=O)Nc1cccc(NC(C)=O)n1,6.1% (inactive)
8,c1ncc2[nH]cnc2n1,6.3% (inactive)
9,S=C1CCCCCN1,30.8% (inactive)
10,O=C(NCCNC(=O)c1ccc(Cl)cc1Cl)c1ccc(Cl)cc1Cl,-20.2% (inactive)
11,Cc1nc2ccccc2c2nnc(SCC(=O)N(Cc3ccccc3)c3ccccc3)n12,2.25% (inactive)
12,C=C1CC/C=C(\C)C(=O)C[C@@H]2[C@@H]1CC2(C)C,-43.1% (inactive)
13,Cc1ccc(C)n1-c1ccsc1C(=O)NNC(=O)CCl,-3.85% (inactive)
14,Nc1ccc(N)c([N+](=O)[O-])c1,-15.2% (inactive)
15,CC(=Nc1ccccc1)C1=C(O)C(Cc2cccc(F)c2)NC1=O (stereo not drawn),-22% (inactive)
16,CC(=O)OC(C(=O)O)c1ccccc1 (stereo not drawn),23.5% (inactive)
17,COC(=O)c1[nH]c(=O)c(C#N)c(C(=O)OC)c1C(=O)c1ccccc1,12% (inactive)
18,N#Cc1ccc(NC(=O)Nc2cccc(C#N)c2)cc1,-15.6% (inactive)
19,Cc1cc2nc(CO)[nH]c2cc1C,1.8% (inactive)
